From PubChem BioAssay (NCATS) come the findings set out here.

Results filed as inconclusive are left out. A number with no mark means an inactive call. The source made the active and inactive calls. The call rests on the fitted dose curve; in most records, active means well fitted curve in the direction sought with a large enough effect; inconclusive means small, poorly fitted or top-dose-only effect, or another doubt; inactive means no such curve, though single readings can be large; an effect the other way counts as inactive or inconclusive.

The test system of one assay is CRL-7250. Put plainly: Cytotoxic Profiling of Annotated Libraries Using Quantitative High-Throughput Screening (AID 1296008). Further: nearly all actives have a fitted effect of over 60% in size. Further: potency means the concentration at half of the fitted maximal effect. On max response: on the % scale 0 is the no-effect control and ±100 the full control effect. The conditions noted are these: Five cell lines viability, CellTiter-Glo ATP luminescence, 48-72 h; max response: hits give low values. An outline of the steps:
(§1)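 Cytotoxicity was measured as CellTiter-Glo ATP luminescence, read after 10 min at room temperature. Compound treatment of the cells lasted 48 or 72 hr at 37 degrees Celsius in a qHTS format.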
(In general: Cellular ATP, detected with luciferase, serves as a proxy for viable cell number.)

Another assay has as its system HEK293. Described as above. The conditions noted are these: Five cell lines viability, CellTiter-Glo ATP luminescence, 48-72 h; max response: hits give low values. An outline of the steps: as §1
Assay [1] deals with HaCat. Described as above. To be noted: Five cell lines viability, CellTiter-Glo ATP luminescence, 48-72 h; max response: hits give low values. An outline of the steps:
as §1

Another assay has as its system KB-3-1. The assay is described as above. The conditions noted are these: Five cell lines viability, CellTiter-Glo ATP luminescence, 48-72 h; max response: hits give low values. In outline: as §1
For the next assay, the system named is NIH3T3. Described as above. The conditions noted are these: Five cell lines viability, CellTiter-Glo ATP luminescence, 48-72 h; max response: hits give low values. An outline of the steps:
as §1

For assay [2], the system named is HACAT. In words: qHTS assay to identify novel small-molecules to repurpose for Merkel cell carcinoma treatment (AID 1296009). Further: nearly all actives have a fitted effect of over 60% in size. To be noted: MCC and control cell lines, CellTiter-Glo viability, 72 h; at 44.8 µM (top of the series) unless noted. An outline of the steps: (§2)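 Cell viability measured by CellTiter-Glo following 72 hr compound treatment at 37 degree celsius, with NPC and MIPE libraries tested in 8- and 11-point concentration series.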
(In general: Quantitative high-throughput screening tests each substance at several concentrations.)

In a further assay the test system is HEK293T. Described as above. To be noted: MCC and control cell lines, CellTiter-Glo viability, 72 h; series mostly up to 44.8 µM. In outline: as §2
The test system of a further assay is C33A. In words: Primary qHTS to identify gynecologic anti-cancer compounds using libraries of approved drugs and bioactive compounds (AID 1345084). Further: on the % scale 0 is the no-effect control and ±100 the full control effect; nearly all actives have a fitted effect of over 55% in size. The conditions noted are these: Gynecologic cancer cell panel viability, ATPlite luminescence, 48 h; series mostly up to 57.5 µM. An outline of the steps:
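Cells, 1,000 per well, were allowed to settle for 16 h at 37 C before compound addition. Five concentrations were tested for 48 h, and viability was read by ATPlite luminescence after 15 min at room temperature.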

For the compound `CCC(CCO[C@@H]1O[C@H](CO[C@H]2OC[C@](O)(CO)[C@H]2O)[C@@H](O)[C@H](O)[C@H]1O)C(C)(C)O` (stereo not given in full), the max response in the assay on CRL-7250 was -2.81%; with NIH3T3, 1.97%. Further, the result in the assay with HEK293, in the assay with HaCat [1] and in the assay with KB-3-1 was inactive. Also, in the assay with HACAT [2], the outcome was “inactive [at 17.4 µM]”. Further, the Potency result in the assay on HEK293T and with C33A was “inactive” in each case.

Turning to `C=C1CCC2C(C)(CO[C@@H]3O[C@H](CO)[C@@H](O)[C@H](O)[C@H]3O)C(O)CCC2(C)C1C(=O)CC1=CCOC1=O` (stereo not given in full), the max response is -10.6% with CRL-7250, 4.59% with KB-3-1 and 1.1% in the assay on NIH3T3. In addition, the compound was called inactive in the assay with HEK293 and with HaCat [1]. Besides, in the assay with HACAT [2], the outcome is “inactive [at 17.4 µM]”. Besides, the Potency result in the assay with HEK293T and in the assay on C33A was “inactive” in each case.

Take `C=C[C@H]1[C@H](O[C@@H]2O[C@H](CO)[C@@H](O)[C@H](O)[C@H]2O)OC=C(C(=O)OC)[C@H]1C[C@@H]1N[C@H](C(=O)O)Cc2c1[nH]c1ccccc21`: the max response in the assay with CRL-7250 is 2.01%; with KB-3-1, -4.8%; with NIH3T3, -2.92%. Also, the outcome in the assay on HEK293 and with HaCat [1] was inactive. The outcome in the assay with HACAT [2] is “inactive [at 17.4 µM]”. The Potency entry in the assay on HEK293T and in the assay on C33A was “inactive” throughout.

With `C[C@@H]1CC[C@]2(C(=O)O)CC[C@]3(C)C(=CCC4[C@]5(C)C(CC[C@]43C)C(C)(C)[C@@H](O)[C@H](O)[C@@H]5O)C2[C@]1(C)O` (stereo not given in full), the max response was -2.7% in the assay on CRL-7250 and -3.49% in the assay on NIH3T3. In addition, the call with HEK293, in the assay on HaCat [1] and in the assay on KB-3-1 was inactive. Also, the outcome with HACAT [2] was “inactive [at 17.4 µM]”. The Potency result in the assay on HEK293T and in the assay on C33A was “inactive” each time.

`COc1cc(/C=C/C(=O)OC[C@H]2O[C@H](O[C@]3(CO)O[C@H](CO)[C@@H](O)[C@@H]3O)[C@H](O)[C@@H](O)[C@@H]2O)cc(OC)c1O`: the max response was 0.115% in the assay with CRL-7250, -1.09% in the assay with KB-3-1 and -20.7% with NIH3T3. The call in the assay with HEK293 and in the assay with HaCat [1] was inactive. The outcome in the assay on HACAT [2] was “inactive [at 17.4 µM]”. Besides, the Potency entry with HEK293T and in the assay on C33A was “inactive” in each case.

As for `CC1CCC2(C(=O)OC3OC(CO)C(O)C(O)C3O)CCC3(C)C(=CCC4C5(C)CC(O)C(O)C(C)(C(=O)O)C5CCC43C)C2C1(C)O` (stereo not given), the results for the max response with CRL-7250 and in the assay on KB-3-1 were 3.23% and 1.03%, respectively. Further, the compound was called inactive in the assay on HEK293, with HaCat [1] and in the assay on NIH3T3. Further, the outcome in the assay with HACAT [2] is “inactive [at 17.4 µM]”. The Potency entry in the assay on HEK293T and in the assay on C33A was “inactive” each time.

Consider `CC(C)(O)/C=C1/C(=O)C(C)(C)C(=O)C(C)(C)C1(O)O[C@@H]1O[C@H](COC(=O)c2cc(O)c(O)c(O)c2)[C@@H](O)[C@H](O)[C@H]1O` (stereo not given in full), for which the max response in the assay with CRL-7250 is -11.2%; in the assay on NIH3T3, 4.71%. Further, the compound was called inactive in the assay on HEK293, in the assay on HaCat [1] and with KB-3-1. In the assay with HACAT [2], the outcome is “inactive [at 17.4 µM]”. Besides, the Potency result in the assay on HEK293T and in the assay with C33A was “inactive” each time.

Take `CCCOc1ccn2c(C(C)=O)cc(-c3ccccc3S(C)(=O)=O)c2c1`: the outcome with CRL-7250, with HEK293, in the assay with HaCat [1] and in the assay with HACAT [2] was inactive. Also, the max response in the assay on KB-3-1 was 3.55%; in the assay with NIH3T3 it was -3.04%. The Potency result with HEK293T and in the assay on C33A was “inactive” each time.

`CCOC(=O)c1c(C)nn(-c2cccc([N+](=O)[O-])c2)c1C`: the max response in the assay with CRL-7250 is -7.75%; with KB-3-1, 0.772%; with NIH3T3 it was 3.21%. Moreover, the outcome with HEK293, in the assay on HaCat [1] and with HACAT [2] was inactive. Besides, the Potency entry with HEK293T and in the assay on C33A was “inactive” each time.

Turning to `COc1cc(COC2OC(CO)C(O)C(O)C2O)cc(OC)c1O` (stereo not given), the compound was called inactive with CRL-7250, with HEK293, in the assay on HaCat [1], with KB-3-1, in the assay with NIH3T3 and in the assay on HACAT [2]. The Potency result in the assay with HEK293T and with C33A was “inactive” in each case.

As to `CC(=O)OC[C@]12[C@H](OC(C)=O)C(=O)[C@@H]3[C@@H](OC(C)=O)[C@@]14O[C@@]3(C)COC(=O)c1cccnc1[C@@H](C)[C@H](C)C(=O)O[C@@H]([C@H](OC(C)=O)[C@@H]2OC(C)=O)[C@]4(C)O`, the max response with CRL-7250 was 2.64%; with NIH3T3, -8.22%. Also, the compound was called inactive in the assay on HEK293, in the assay with HaCat [1] and in the assay on KB-3-1. In the assay with HACAT [2], the outcome is “inactive [at 17.4 µM]”. The Potency result with HEK293T and in the assay on C33A was “inactive” throughout.

With `O=C(c1ccccn1)c1cnn2c(-c3ccncc3)ccnc12`, the max response in the assay with CRL-7250 is 3%; with KB-3-1, -2.39%; in the assay on NIH3T3, 1.02%. In addition, the compound was called inactive in the assay with HEK293, with HaCat [1] and with HACAT [2]. For the same compound, the Potency result with HEK293T and in the assay on C33A was “inactive” throughout.

In the case of `COC(=O)C1=CO[C@@H](O[C@@H]2O[C@H](CO)[C@@H](O)[C@H](O)[C@H]2O)[C@@H]2[C@@H](C(=O)OC)[C@@H](O)C(O)[C@H]12` (stereo not given in full), the max response with CRL-7250 is -2.23%; with KB-3-1, 0.336%; with NIH3T3 it was 1.13%. For the same compound, the compound was called inactive in the assay on HEK293 and in the assay with HaCat [1]. Further, in the assay with HACAT [2], the outcome is “inactive [at 17.4 µM]”. Moreover, the Potency result in the assay with HEK293T and in the assay with C33A was “inactive” throughout.

Take `CC(C)c1nc(N(C)S(C)(=O)=O)nc(-c2ccc(F)cc2)c1/C=C/[C@@H](O)C[C@@H](O)CC(=O)O`: in the assay on CRL-7250, the Potency is 16.4 µM (active). Also, the outcome in the assay on HEK293, in the assay with HaCat [1], in the assay with KB-3-1 and in the assay with HACAT [2] was inactive. For the same compound, in the assay with NIH3T3, the max response is 0.504%. Further, the Potency result with HEK293T and in the assay with C33A was “inactive” throughout.

Turning to `CCOC(=O)[C@H]1O[C@@H]1C(=O)N[C@@H](CC(C)C)C(=O)NCCC(C)C`, the compound was classed as inactive with CRL-7250, in the assay on HEK293, in the assay with HaCat [1], in the assay with KB-3-1 and in the assay on HACAT [2]. The max response in the assay on NIH3T3 was -2.92%. The Potency result in the assay with HEK293T and in the assay with C33A was “inactive” throughout.
